Screens (PubChem)
Sampled rows, rich in hits. Any-hit rate of the full collection: about 21%.
HCV inhibitor: qHTS Assay for Inhibitors of Hepatitis C Virus (HCV) | Potency, µM (top dose mostly 41.8 µM), for the others: at the top dose activity change, negative = inhibition, actives largely listed as inhibitors | 340,000 tested, 3.4% active | AID 651820, 2012 | Huh7.5.1 HCVcc-Cre infection, luciferase reporter, 44 h; also: potency is read from the fitted curve at half-maximal effect; % is scaled to controls: 0 for no effect and ±100 for the full control effect
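Cells (1,000/well) were plated 4 h before compound, then infected with HCVcc-Cre virus (~0.5 moi). After 44 h further culture, infection was read as luciferase luminescence following a 15 min substrate incubation at room temperature.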
Pf growth 48h: Primary qHTS for delayed death inhibitors of the malarial parasite plastid, 48 hour incubation; 310,000 tested, 5.9% active; AID 504832, 2011; Potency, µM (top dose mostly 28.7 µM), for the others: at the highest dose activity change, negative = inhibition, most hits filed as inhibitors; P. falciparum luciferase growth in erythrocytes, 48 h; also: potency is read from the fitted curve at half-maximal effect; % is scaled to controls: 0 for no effect and ±100 for the full control effect
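Read-out is firefly luciferase luminescence from an integrated reporter in P. falciparum, so falling signal marks reduced parasite growth. Infected erythrocytes were at 2% hematocrit and 0.1% parasitemia (final) in Albumax-supplemented RPMI 1640.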
Pf growth 96h: Primary qHTS for delayed death inhibitors of the malarial parasite plastid, 96 hour incubation | P. falciparum luciferase reporter growth, 96 h | Potency, µM (series often up to 28.7 µM), for the others: top-dose activity change, negative = inhibition, most hits filed as inhibitors | 320,000 tested, 6.9% active | AID 504834, 2011; also: potency is read from the fitted curve at half-maximal effect; % is scaled to controls: 0 for no effect and ±100 for the full control effect
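Compounds incubated with erythrocytes infected by luciferase-expressing P. falciparum (2% hematocrit, 0.05% parasitemia final) for 96 hours, 37 C in 5% CO2. Growth inhibition scored as decreased luciferase luminescence.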
Cycloheximide cs: Cycloheximide Counterscreen for Small Molecule Inhibitors of Shiga Toxin | cell reporter, cycloheximide protein synthesis inhibition counterscreen | max response, % | 300,000 tested, 12% active; in the data active = max response mostly above about 13%, no sharp cut-off; inactive = mostly below about 14%; also: read at 38.3 µM for the half of the compounds with a filed dose; 0% is about no effect
Shiga toxin inh: A qHTS for Small Molecule Inhibitors of Shiga Toxin | AID 2315, 2010 | 290,000 tested, 9.2% active | inhibition, % at 38.7 µM | Vero cells, Shiga toxin protein synthesis inhibition reporter; in the data active = inhibition mostly above about 28%, no sharp cut-off; inactive = mostly below about 43%; also: 0% is about no effect
HCMV inh: qHTS Assay for inhibitors of the human cytomegalovirus (HCMV) | HFF cells, HCMV-luciferase reporter, 72 h; hits give low values | activity change, negative = inhibition, % at 57.5 µM | 410,000 tested, 4.5% active; in the data active = activity change below about -60%; inconclusive = no clear call, values can overlap the other calls; inactive = above about -39%; also: % is scaled to controls: 0 for no effect and ±100 for the full control effect
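Screen run at 2 compound doses on HFFs infected with reporter HCMV, MOI 1 PFU/cell. Luciferase activity from cell lysates at 72 h post infection gave inhibition relative to buffer-only and Salinomycin wells.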
* = called active by the depositor; i = inactive; u = inconclusive; x = no result shown; [ ] = another dose, or the depositor's remark. Unless noted, calls follow the shape of the dose curve; as a rule, active = well fitted inhibition curve with a large enough effect; inconclusive = small, poorly fitted or top-dose-only effect, or another doubt; inactive = no such curve, though single readings can be large or run the other way.

SMILES | HCV inhibitor | Pf growth 48h | Pf growth 96h | Cycloheximide cs | Shiga toxin inh | HCMV inh
Cn1cc([C@]2(O)C(=O)Nc3cccc(Cl)c32)c2ccccc21 | x | x | x | x | x | -3.6
O=C(NCC(=O)N1CCN(c2ccccc2O)CC1)c1cccs1 | -9.2% | 51.8% | 0.0% | x | x | 22.6
Nc1c(C(=O)NCc2ccccc2)sc2nc(N3CCOCC3)c3c(c12)CCCC3 | u | u | 11.7µM* | -3.6 | 16.8 | -33.6
CCc1nc(NC(=O)NS(=O)(=O)c2ccccc2C(=O)OC)nc(OC)n1 | 18.1% | -11.0% | 21.9% | 0.9 | -5.0 | 10.8
CCOC(=O)c1cccc(NC(=O)c2cc(C)nn2-c2ccccc2)c1 | 11.3% | 0.1%[0.00184 µM] | 4.0% | -1.1 | -4.5 | -25.7
COc1cc2c(cc1OC)C1O[C@](CCCCN3C(=O)c4ccccc4C3=O)(C2)Oc2cc(C)n(Cc3ccccc3)c(=O)c21 | x | u | 2.39µM* | -2.9 | i | x
CCCCNc1nc2c(-c3cccc(C)c3)nnn2c2ccccc12 | x | x | x | x | x | 3.1
CC1Cc2cc(/C(O)=C3/C(=O)C(=O)N(Cc4cccnc4)C3c3cccc(O)c3)ccc2O1 (centres undefined) | 8.1% | 74.4% | 35.1% | 34.3* | 66.1* | 6.0
Cc1ccc(C)n1-c1cc([N+](=O)[O-])ccc1-n1ccnc1 | -20.1% | 11.7µM* | u | 0.7 | -2.3 | 13.7
COC(=O)[C@@]12CCCCN1[C@H](c1ccc(-c3ccccc3)c(OC)c1)[C@H]1C(=O)N(C)C(=O)[C@H]12 | 12.0% | x | x | x | x | -0.8
O=C(Nc1cccc(-n2cnnn2)c1)c1cc(Cl)nc(Cl)c1 | u | 9.28µM* | 4.65µM* | -2.9 | 2.5 | u
O=C(Nc1ccc(CN2CCOCC2)cc1)c1cc2ccccn2n1 | 1.8% | 63.6% | 9.9% | 21.8* | 38.2* | 70.1
COc1ccc2[nH]c3c(=O)n(Cc4ccncc4)cnc3c2c1 | -5.6% | 20.2% | 20.1% | 5.9 | 6.1 | -11.4
COc1ccnc(N2CCN(c3ccccc3)CC2)c1C#N | 0.0% | 48.9% | 50.9% | 29.1* | 39.9* | -27.3
O=C(N/N=C/c1sc(=O)n(-c2ccccc2)c1Cl)c1ccccc1 | u | u | 2.33µM* | 28.2* | 75.8* | -4.3
Cn1c(C(=O)Nc2ccccc2)cc2sccc21 | -28.0% | 84.2% | 19.4% | 26.0* | 49.8 | 245.7
O=C(OCCN=C1NS(=O)(=O)c2ccccc21)c1ccccc1F | 0.4% | -15.6% | -13.0% | -8.4 | -0.7 | -12.1
C#CC[N+](C)(C)CCCCCCCCC | u | 3.7µM* | u | 8.2 | 12.8 | -94.7*
O=C(CSC1=NCCS1)Nc1cccc2ccccc12 | -10.0% | x | 36.9% | -0.5 | -6.5 | -18.6
Cc1ccc(NC(=O)CCC(=O)N2Cc3ccccc3Oc3ncccc32)c(C)c1 | x | x | x | x | x | 4.9
COc1ccc(CN2CC[C@H]3C=CCc4cccc(c43)C2)cc1 | u | 3.7µM* | u | x | x | -27.0
CCOc1cc(CN2CCCC(CNC(=O)c3ccc(F)cc3)C2)ccc1OC (centres undefined) | 2.6% | u | u | 0.9 | 5.3 | -3.4
Cc1ccc(-c2cc(C#N)c(=O)n(Cc3c(Cl)cccc3Cl)c2)cc1 | 2.3% | u | u | 0.9 | -8.0 | -61.8*
O=C(Nc1nc2ccccc2[nH]1)NC1CCCCC1 | -0.5% | 184.1% | 80.8% | 45.7* | 81.2* | 56.7
Cc1cccc(OCC(=O)N2CCN(Cc3ccc([N+](=O)[O-])cc3)CC2)c1 | u | 11.6% | 22.5% | -2.2 | 11.9 | -32.4
CCOC(=O)c1c(C)oc2c1c1c(c3ccccc32)OCN(Cc2ccccn2)C1 | -12.5% | 104.3% | 217.6% | 34.7* | 88.5* | 430.2
CC(C)Cn1cnc2c1c(=O)n(CC(=O)Nc1ccc3c(c1)OCO3)c(=O)n2Cc1ccccc1 | -29.3% | 9.28µM* | 10.4µM* | -2.7 | -7.9 | 27.0
